gsp ag = gsp mutant agonism | gsp mutant cells, cAMP HTRF, 30 min | Potency, µM (doses to about 76.9 µM), usual class: activators | hit rate 0.13% among 340,000; active = well fitted activation curve with a large enough effect; inconclusive = small, poorly fitted or top-dose-only effect, or another doubt; inactive = no such curve, though single readings can be large or run the other way; cell line not stated here;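 also: phosphodiesterase inhibitor Ro 20-1724 added with compounds to block cAMP breakdown; nearly all actives have a fitted effect of over 60% in size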
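Cells in DMEM/10% FBS with G418 were pretreated with compounds in DMSO plus […] (300 uM stock) for 30 min at 37C. cAMP was measured by HTRF (cAMP-d2 plus anti-cAMP antibody-K) after 30 min at room temperature.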
gsp antagonist = antagonists of gsp mutant (McCune-Albright syndrome); gsp-mutant cells, cAMP HTRF, 30 min; Potency, µM (top dose mostly 76.9 µM), most hits filed as inhibitors; hit rate 0.4% among 340,000; calls by dose curve; cell line not stated here;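 also: intracellular cAMP measured with PDE inhibitor Ro 20-1724 present during compound exposure; nearly all actives have a fitted effect of over 65% in size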
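Measurement of cellular cAMP by homogeneous time-resolved fluorescence following a 30 min compound exposure at 37C. The PDE inhibitor […] was present throughout; the assay buffer was DPBS with 0.05% BSA and 0.005% Tween 20.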
RXFP1 ag = activates the human relaxin receptor RXFP1; Potency, µM (top dose mostly 57.5 µM), usual class: activators; hit rate 0.3% among 370,000; Q9HBX9; HEK293T-RXFP1 cAMP TR-FRET, 30 min; response scale: percent of porcine relaxin response, buffer zero; also: nearly all actives have a fitted effect of over 60% in size
Target sequence (Q9HBX9 whole entry, looked up): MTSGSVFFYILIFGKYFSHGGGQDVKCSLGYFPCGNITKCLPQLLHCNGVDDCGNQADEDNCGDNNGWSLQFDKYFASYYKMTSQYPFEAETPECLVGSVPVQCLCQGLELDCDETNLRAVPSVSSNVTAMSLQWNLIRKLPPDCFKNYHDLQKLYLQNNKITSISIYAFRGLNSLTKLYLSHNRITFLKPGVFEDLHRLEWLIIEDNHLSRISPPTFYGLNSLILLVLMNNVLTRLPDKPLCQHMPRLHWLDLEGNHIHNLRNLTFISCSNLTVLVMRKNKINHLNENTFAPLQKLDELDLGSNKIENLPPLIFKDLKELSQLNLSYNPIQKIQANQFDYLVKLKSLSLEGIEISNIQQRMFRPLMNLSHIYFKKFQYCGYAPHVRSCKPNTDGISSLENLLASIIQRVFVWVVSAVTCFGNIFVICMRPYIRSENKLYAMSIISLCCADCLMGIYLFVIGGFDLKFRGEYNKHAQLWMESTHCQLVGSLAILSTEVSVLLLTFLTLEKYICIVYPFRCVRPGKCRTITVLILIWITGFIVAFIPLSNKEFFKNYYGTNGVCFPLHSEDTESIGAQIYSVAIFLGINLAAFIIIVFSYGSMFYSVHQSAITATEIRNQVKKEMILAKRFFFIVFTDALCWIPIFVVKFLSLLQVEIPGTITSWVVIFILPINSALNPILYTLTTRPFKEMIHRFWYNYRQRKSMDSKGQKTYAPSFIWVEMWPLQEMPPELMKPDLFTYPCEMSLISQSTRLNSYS
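HEK293 cells stably expressing RXFP1, treated 30 min at 37C with compounds plus PDE4 inhibitor Ro 20174; cAMP measured by HTRF TR-FRET. Normalized to buffer and 29 nM porcine relaxin; EC50 by Hill fit.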
RXFP1 antagonist = antagonists of human relaxin receptor RXFP1 | HEK293-RXFP1, relaxin-stimulated cAMP HTRF, 30 min; active compounds read low | activity change, negative = inhibition, % at 57.5 µM | hit rate 0.59% among 350,000 | AID 1259400;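 active = activity change of -60% or lower, but not beyond a set lower limit; inconclusive = change between -60% and -40%, or beyond the set limit; inactive = change above -40%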
CCT chaperon mod = modulators of cytosolic chaperonin (CCT/TRiC) activity | purified chaperonin ATPase assay, HTRF ADP detection, 30 min | hit rate 0.3% among 360,000 | AID 651819 | activity change, % (concentration not given with the values), hits read low; in the data active = activity change below about -30%
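ATPase activity: ADP formed was measured by HTRF Transcreener (665/615 nm ratio) after 30 min at 37 deg C with 10 uM ATP. Compounds screened at one 76 uM concentration against 40 or 20 nM TRiC in Tris pH 7.4/KCl/MgCl2/DTT buffer.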
Mm-Cpn inhibitor = M. maripaludis TRiC chaperonin inhibition; Potency, µM (series often up to 76.9 µM), actives largely listed as inhibitors; hit rate 0.031% among 330,000; purified Mm-Cpn ATPase, ADP Transcreener TR-FRET; also: nearly all actives have a fitted effect of over 80% in size
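Purified archaeal Mm-CPN (25nM final) preincubated 10 min at 37degC with compound, then 10uM ATP for 30 min at 37degC; ADP measured by HTRF Transcreener TR-FRET; buffer 30 mM TRIS pH 7.4, 100mM KCl, 5mM MgCl2, 1mM DTT.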
Numbers stand for hits; 0 = inactive; ? = inconclusive; - = no result given; ! = not active in a repeat; [ ] = remark or other dose. Rows were chosen to be rich in hits. Some 1.2% of all compounds tested hit in one or more screens of this group. Unless noted, calls follow the shape of the dose curve; as a rule, active = well fitted curve in the direction sought with a large enough effect; inconclusive = small, poorly fitted or top-dose-only effect, or another doubt; inactive = no such curve, though single readings can be large; an effect the other way counts as inactive or inconclusive.

SMILES | gsp ag | gsp antagonist | RXFP1 ag | RXFP1 antagonist | CCT chaperon mod | Mm-Cpn inhibitor
CCOC(=O)CSc1nnc2n(-c3ccccc3)c(=O)c3c4c(sc3n12)CC(C(C)(C)C)CC4 (stereo not given) | - | - | 0 | -68.6 | - | -
CC(=O)c1ccc(/C=C/c2nc3ccccc3n2C)o1 | ? | 0 | 25.1µM | 0 | 0 | ?
NS(=O)(=O)c1cc(C(=O)NN2C[C@H]3[C@H]4CCC(C4)[C@H]3C2)ccc1Cl | - | - | - | 0 | - | -
COc1ccc(NC(=O)c2c(-c3ccc(C)cc3)nnc3ccccc23)c(OC)c1 | - | - | 0 | 0 | - | -
O=S(=O)(Nc1ccc2c3c(cccc13)CC2)c1ccc(F)cc1 | 0 | 0 | 0 | 0 | 0 | 0
Cc1nc2c(cnn2-c2ccccc2Cl)c(=O)n1-c1ccc(C(C)C)cc1 | 0 | 35µM | 0 | 0 | 0 | 0
N=c1sccn1CC(=O)Nc1cccc2ccccc12 | ? | 0 | 0 | 0 | -122 | 0
COc1ccc(C(=O)c2cn(Cc3ccc(C)cc3)c3cc4c(cc3c2=O)OCO4)cc1 | - | - | 0 | 0 | - | -
CC(=O)COC(=O)c1cc(-c2ccc(C)cc2)nc2ccccc12 | 0 | ? | 0 | 0 | 0 | 0
COC(=O)c1ccc(COc2ncnc3ccccc23)o1 | 0[15.4 µM] | 0 | 16µM | 0 | 0 | 0
COc1ccccc1N1CCN(CC(O)COc2cc(OC)c(OC)c(OC)c2)CC1 (stereo not given) | - | - | - | 0 | - | -
COc1ccccc1OCC(=O)c1[nH]c(C)c(C(C)=O)c1C | 0 | 25.1µM | 0 | 0 | 0 | 0
O=S(=O)(Nc1cccc(-c2ccc(N3CCCCCC3)nn2)c1)c1ccc(F)cc1 | ? | ? | 0 | -76.2! | 0 | 0
COc1cc(NC(=O)c2nnn(CC(=O)Nc3ccccc3)c2N)cc(OC)c1 | - | - | 0 | 0 | - | -
COc1ccc(NC(=O)CSc2nnc(NC(=O)NC3CCCCC3)s2)cc1OC | - | - | 0 | 0 | - | -
CSc1nnc(NC(=O)c2nc(S(=O)(=O)Cc3ccccc3)ncc2Cl)s1 | 0[15.4 µM] | 32µM | 0 | -63 | 0 | 0
O=C(O)c1ccc2c(c1)C(=O)N([C@H](Cc1ccc(O)c(O)c1)C(=O)O)C2=O | - | - | 0 | - | - | 0
CC(=O)c1ccc(NC(=O)c2cnn(-c3cccc(F)c3)c2-n2cccc2)cc1 | - | - | 0 | -68 | - | -
CCn1c(N2CCN(S(=O)(=O)c3ccc(F)cc3)CC2)nc2ccccc21 | 0[15.4 µM] | 0 | 0 | 0 | 0 | 0
O=c1c(-c2ccccc2)coc2c(CN3CCCC3)c(O)ccc12 | 0 | 0 | 0 | 0 | 0 | 45µM
COC(=O)c1sc(-c2cccs2)cc1NC(=O)/C=C/C(=O)O | ? | 22.4µM | 0 | ? | -41.9 | ?
COc1ccc(OCC(=O)N2CCN(c3nnc(-c4ccc(C)cc4)c4ccccc34)CC2)cc1 | 0[15.4 µM] | 28µM | 0 | 0 | 0 | 0
CCc1n[nH]c(=S)n1/N=C/c1ccc2c(c1)OCO2 | 0 | 0 | 0 | 0 | 0 | 0
CCOc1cc(/C=N\NC(=O)OC)ccc1OC(=O)c1ccco1 | 0 | 0 | 0 | -64.3 | 0 | 0
C=CCNC(=O)/C(C#N)=C/c1ccc(OS(=O)(=O)c2ccc(C)cc2)c(OC)c1 | 0 | 0 | 0 | -61 | 0 | 0
SMILES | gsp ag | gsp antagonist | RXFP1 ag | RXFP1 antagonist | CCT chaperon mod | Mm-Cpn inhibitor
COc1ccc(OC)c(CCNC(=O)c2nc(-c3ccc(Cl)cc3)n3c2CCCCC3)c1 | - | - | 0 | 0 | - | -
O=c1[nH]c(=O)n([C@H]2O[C@H](CO)[C@@H](O)[C@@H]2O)cc1/C=C\Br | - | - | - | 0 | - | -
c1ccc(-c2noc(-c3cccnc3NCc3ccco3)n2)cc1 | - | - | 0 | - | - | -
c1ccc(CCc2nc(-c3ccccc3)no2)cc1 | 0 | 0 | 0 | 0 | 0 | 0
Cc1ccccc1CS(=O)(=O)c1nnc([C@H](CC(C)C)NC(=O)OC(C)(C)C)o1 | 0 | 0 | 0 | 0 | 0 | 0
Cc1cc(C(=O)NCc2ccccc2C)c2c(C)nn(-c3cccc(F)c3)c2n1 | - | - | 0 | 0 | - | -
O=C(Cc1ccccc1)Nc1cccc(N2C(=O)C=CC2=O)c1 | 0 | 0 | 0 | -119 | 0 | 0
Cc1ccc2c(c1)nc(SCC(O)c1ccc(Br)cc1)n2C (stereo not given) | - | - | 0 | 0 | - | -
Cc1cccc(-n2nc(C)c(C(=O)Nc3cc(C)ccc3C)c2-n2cccc2)c1 | - | - | 0 | ? | - | -
CN(C)C(=S)NC(C)(C)C | 0[15.4 µM] | 0 | 0 | 0 | 0 | 45µM
COc1ccccc1NC(=S)NC1CCCCCCCCCCC1 | 0 | 0 | 0 | 0 | 0 | 0
Cc1ccc2c(C)cc(=S)[nH]c2c1 | 22µM | 0 | 28µM | 0 | 0 | 0
CC(C)c1ccc(NC2CCCN(C(=O)CCN3CCCC3=O)C2)cc1 (stereo not given) | 0 | 0 | 0 | 0 | -34 | 0
COc1ccc(N=C2NC(=O)/C(=C\C=C\c3ccco3)S2)cc1 | 0[15.4 µM] | ? | 0 | ? | 0 | 0
O=C(Nc1cccc(-c2nc3ncccc3o2)c1)c1ccc(-c2cccc(Cl)c2Cl)o1 | - | - | 0 | 0 | - | -
CCOC(=O)c1ccc(N2C(=O)c3n[nH]c(-c4ccco4)c3C2c2ccccc2OC)cc1 (stereo not given) | - | - | 0 | - | - | -
O=C(Cn1cc(/C=C\[N+](=O)[O-])c2ccccc21)Nc1ccccc1 | 0 | 0 | 0 | -105 | 0 | 0
CCCc1cc(C(=O)NC2CCCCC2)no1 | 0 | 0 | 0 | 0 | 0 | 0
Cc1cccc(N=C2NC(=O)/C(=C/C=C/c3ccco3)S2)c1 | 0 | 0 | 0 | -73 | 0 | 0
O=C(NCc1n[nH]c(=S)n1-c1ccc(Cl)c(Cl)c1)c1ccc(S(=O)(=O)N2CCCCC2)cc1 | 0 | 0 | 0 | -60 | 0 | 0
COc1ccc(NC(=O)/C(Cl)=C(/Cl)S(=O)Cc2ccccc2)cn1 (stereo not given) | 0 | 0 | 0 | -72.5 | 0 | 0
Cc1ccc(-n2ncc3c(NC4CCCCC4)ncnc32)cc1Cl | - | - | 0 | 0 | - | -
CCOC(=O)c1cccc(NC(=O)CSc2ncc3c(n2)-c2ccc(Cl)cc2N(Cc2ccccc2)S3(=O)=O)c1 | - | - | 32µM | - | - | -
COc1ccc(S(=O)(=O)N2CCC(n3c(C)nc4cccnc43)CC2)cc1Cl | - | - | 0 | 0 | - | -
COc1ccc2[nH]c3c(=O)n(CCCC(=O)NC4CCC(C)CC4)c(=S)[nH]c3c2c1 (stereo not given) | 0 | 0 | 0 | 0 | 0 | 0
CCN(CC)CCCNc1ccc2ncn3c4ccc(O)cc4c(=O)c1c23 | 11µM | ? | - | 0 | 0 | -
COc1cccc(OC)c1NC(=O)C1CCCN1C(=O)Nc1cccc(Cl)c1 (stereo not given) | 0 | 0 | 0 | -63 | 0 | 0
CC(C)(C)OC(=O)N[C@@H](Cc1ccccc1)c1nnc(S(=O)(=O)Cc2cccc(F)c2)o1 | 0 | 0 | 0 | -119 | 0 | 0

Bioassay records deposited in PubChem BioAssay by National Center for Advancing Translational Sciences (NCATS).
